In PubChem BioAssay one finds composite z-score and z-score data, which are given here for 19 molecules.

Activity calls are given as the source filed them. Unless noted, the rule behind the calls is not given here.

In assay [1] the test system is XIP peptide (Xip251-270) binding. Nature of the assay: small-molecule binders of XIP peptide, primary screen, biochemical, small-molecule microarray, fluorescence 635/667 nm, 0.1 µg/mL protein (AID 1182). Particulars: fluorescent protein binding, 635 nm, higher = more signal, called active from +8 up or from −8 down.
In assay [2] the test system is XIP peptide (Xip251-270). Briefly: small-molecule binders of XIP peptide, primary screen, biochemical, small-molecule microarray, fluorescence 635/667 nm, 0.5 µg/mL protein (AID 1183). Particulars: small-molecule microarray binding, fluorescence 635 nm; higher = more signal.
A short description of assay [3]: Plasmodium falciparum growth inhibition, primary screen, strain 3D7, DAPI fluorescence, 100 nL (AID 1184).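 Note: parasites grown inside human red blood cells in medium with human serum.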 Particulars: P. falciparum 3D7 growth, 3 d, higher = more signal.
The target in assay [4] is Homeobox protein Hox-A13 (Mus musculus) (UniProt Q62424). Nature of the assay: inhibitors of HoxA13-DNA binding, primary screen, biochemical, fluorescence polarization, labeled oligonucleotide (AID 1185). Particulars: 15 min, higher = more signal, called active from +8 up or from −8 down. (In fluorescence polarisation assays a small probe gives low polarisation when free and higher when bound to something large.)
Sequence of Homeobox protein Hox-A13 (Mus musculus) (Q62424 whole entry, looked up): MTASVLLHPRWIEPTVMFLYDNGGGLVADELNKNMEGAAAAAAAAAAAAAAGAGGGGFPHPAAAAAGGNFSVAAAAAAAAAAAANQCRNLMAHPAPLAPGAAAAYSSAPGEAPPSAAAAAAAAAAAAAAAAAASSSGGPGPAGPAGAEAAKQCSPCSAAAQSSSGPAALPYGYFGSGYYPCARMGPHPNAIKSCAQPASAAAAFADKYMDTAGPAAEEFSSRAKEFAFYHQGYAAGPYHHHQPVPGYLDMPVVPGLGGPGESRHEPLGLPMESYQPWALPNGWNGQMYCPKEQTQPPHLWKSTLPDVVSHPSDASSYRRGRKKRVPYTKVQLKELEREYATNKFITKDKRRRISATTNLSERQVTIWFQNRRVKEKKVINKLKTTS

A short description of assay [5]: inhibitors of hydroxyurea-induced Chk1 phosphorylation, primary screen, imaging, HeLa, phospho-Chk1 antibody, percent positive cells (AID 1186). Particulars: hydroxyurea-induced phospho-Chk1 immunofluorescence imaging, higher = more signal.
The nature of assay [6]: inhibitors of hydroxyurea-induced Chk1 phosphorylation, primary screen, imaging, HeLa, phospho-Chk1 nuclear intensity (AID 1187). Particulars: hydroxyurea-induced phospho-Chk1 immunofluorescence imaging, higher = more signal.

For the molecule `C=CC[C@H](OC(=O)Nc1ccc(SC)cc1)c1ccc(O)c2ccccc12`, the composite z-score in assay [1] is 1.07 (inactive); in assay [2], 0.728. For the same molecule, the z-score in assay [3] is -0.922; in assay [4] it was -1.35 (inactive); in assay [5], -0.0114 (inactive); in assay [6], 0.142 (inactive).

In the case of `CCCC[C@@H](O)C1=C(COC)C[C@H]2C(=O)N(C)C(=O)[C@H]2[C@H]1CO`, the results for the composite z-score in assay [1] and in assay [2] were -0.703 (inactive) and 0.336, respectively. The z-score in assay [3] is -0.68; in assay [4] it was -1.8 (inactive); in assay [5] it was -0.476 (inactive); in assay [6] it was 0.0423 (inactive).

In the case of `CN(C)c1ccc(C(O)C2C=CC3C(=O)NC(=O)C3N2Nc2ccccn2)cc1` (centres undefined), the composite z-score in assay [1] is -0.181 (inactive); in assay [2], -0.0515. In addition, the z-score in assay [3] is 0.597; in assay [4], -2.26 (inactive); in assay [5], 0.431 (inactive); in assay [6], 0.493 (inactive).

Turning to `CCOC(=O)C[C@H]1[C@H](OC(=O)c2ccc(C(=O)c3ccccc3)cc2)[C@@H](NC(=O)C2CCCCC2)c2cc(OCCCO)ccc2N1C(=O)c1ccc2ccccc2n1`, the composite z-score in assay [1] is -0.482 (inactive); in assay [2] it was 0.368. For the same molecule, the z-score in assay [3] was -1.69; in assay [4] it was -0.814 (inactive); in assay [5], -0.739 (inactive); in assay [6] it was -0.573 (inactive).

For `CC[C@@H]1C=C(C(=O)O)[C@H](c2ccccc2)N1S(=O)(=O)c1ccc(C)cc1`, the values for the composite z-score in assay [1] and in assay [2] were 0.336 (inactive) and 0.504, respectively. Further, the z-score in assay [3] was 1.78; in assay [4], -3.56 (inactive); in assay [5], 0.504 (inactive); in assay [6], 0.227 (inactive).

As for `CN(C)C(=O)[C@]1(CCC(=O)OC(C)(C)C)N=C(c2ccc(OCCCO)cc2)O[C@@H]1c1ccccc1CN=[N+]=[N-]`, the composite z-score is 0.0464 (inactive) in assay [1] and 0.649 in assay [2]. The z-score in assay [3] is -2.39; in assay [4], -4.57 (inactive); in assay [5] it was -0.165 (inactive); in assay [6], 0.152 (inactive).

With `COc1ccc([Si](C)(C)[C@@H]2[C@@H](CCO)O[C@]3(C(=O)N(Cc4ccccc4)c4ccc(NC(=O)[C@H](C)O)cc43)[C@H]2C)cc1`, the composite z-score in assay [1] was 0.816 (inactive); in assay [2] it was 0.606. Also, the z-score in assay [3] was -2.83; in assay [4], -6.12 (inactive); in assay [5], -0.178 (inactive); in assay [6], -0.305 (inactive).

For the molecule `C=CCNC(=O)[C@@H]1[C@H]2C(=O)O[C@H](c3ccccc3)[C@H](c3ccccc3)N2[C@H](c2ccc(OCCO)cc2)[C@@]12C(=O)N(C(=O)OCCOC)c1ccc(C#Cc3ccc(OC)cc3)cc12`, the composite z-score in assay [1] is 0.448 (inactive); in assay [2] it was 0.589. Further, the z-score is -2.07 in assay [3], -0.573 (inactive) in assay [4], 0.0644 (inactive) in assay [5] and 0.22 (inactive) in assay [6].

Turning to `Cc1ccc(C(C)CC(O)C2C=CC3C(=O)N(c4ccccc4)C(=O)C3N2Nc2ccccc2)o1` (centres undefined), the composite z-score was 0.0436 (inactive) in assay [1] and 0.518 in assay [2]. The z-score was -0.54 in assay [3], -1.12 (inactive) in assay [4], -0.179 (inactive) in assay [5] and -0.508 (inactive) in assay [6].

For the molecule `COc1cc2c(cc1O)C=[N+](Cc1sc3ccccc3c1Cl)CC2`, the composite z-score in assay [1] is 0.669 (inactive); in assay [2], 0.133. The z-score was -1.84 in assay [3], -5.22 (inactive) in assay [4], 0.399 (inactive) in assay [5] and 0.9 (inactive) in assay [6].

With `C=CC[C@@H](OC(=O)Nc1ccc(OC)cc1)c1ccc(O)c(F)c1`, the results for the composite z-score in assay [1] and in assay [2] were 1.29 (inactive) and -1.1, respectively. The z-score is 0.765 in assay [3], -3.65 (inactive) in assay [4], 0.0919 (inactive) in assay [5] and 0.0113 (inactive) in assay [6].

As to `C=CCOC(=O)[C@@H]1[C@H]2C(=O)O[C@H](c3ccccc3)[C@H](c3ccccc3)N2[C@H](c2ccc(OCCOC(=O)[C@@H]3C[C@@H]4C(=O)N[C@@H](CCCC[N+](C)(C)C)C(=O)N4[C@@H]3c3ccc(O)cc3)cc2)[C@@]12C(=O)Nc1ccc(I)cc12`, the composite z-score in assay [1] was 0.481 (inactive); in assay [2], 0.808. For the same molecule, the z-score in assay [3] is -1.11; in assay [4] it was 6.56 (inactive); in assay [5] it was 0.355 (inactive); in assay [6] it was 0.521 (inactive).

For `COCC(=C=CC[C@H](O)c1ccccc1OCCO)C[C@H](O)c1ccccn1`, the composite z-score is -0.488 (inactive) in assay [1] and 0.0608 in assay [2]. Also, the z-score in assay [3] was -0.259; in assay [4], -4.52 (inactive); in assay [5], -2.25 (inactive); in assay [6], -1.6 (inactive).

`CCOC(=O)C=Cc1cccc(C)c1O`: the composite z-score was 2.79 (inactive) in assay [1] and 0.159 in assay [2]. Also, the z-score in assay [3] is -1.44; in assay [4], 0.534 (inactive); in assay [5], -0.193 (inactive); in assay [6], 0.0058 (inactive).

As for `CC(C)C[C@@H]1NC(=O)[C@@H]2C[C@H](C(=O)NCCCCCCN)[C@H](c3cccc(OCCO)c3)N2C1=O`, the composite z-score in assay [1] is 1.6 (inactive); in assay [2], 0.891. Besides, the z-score in assay [3] is -0.969; in assay [4], -3.79 (inactive); in assay [5], -0.349 (inactive); in assay [6], -0.207 (inactive).

For the molecule `C=CCN1C(=O)[C@]2(CCS(=O)(=O)c3ccccc3)N=C(c3ccc(OCCCO)cc3)O[C@@H]2c2ccccc21`, the composite z-score in assay [1] was 0.0088 (inactive); in assay [2] it was 0.804. Also, the z-score in assay [3] is -2.33; in assay [4] it was -2.55 (inactive); in assay [5], -0.419 (inactive); in assay [6] it was -0.216 (inactive).

For the molecule `O=C1NC(=O)C2C1C=CC(C(O)c1ccco1)N2Nc1ccc(Cl)cc1Cl` (centres undefined), the results for the composite z-score in assay [1] and in assay [2] were -0.101 (inactive) and 0.634, respectively. Besides, the z-score in assay [3] is -0.461; in assay [4], -5.4 (inactive); in assay [5], 0.54 (inactive); in assay [6], 0.408 (inactive).

On to `[N-]=[N+]=NCc1ccccc1C[C@@]1(C(N)=O)N=C(c2ccc(OCCCO)cc2)O[C@@H]1c1ccccc1`, for which the composite z-score was 0.755 (inactive) in assay [1] and 0.237 in assay [2]. Also, the z-score was -1.83 in assay [3], -5.03 (inactive) in assay [4], 0.107 (inactive) in assay [5] and 0.221 (inactive) in assay [6].

For the molecule `C=CCNC(=O)[C@@H]1[C@H]2C(=O)O[C@H](c3ccccc3)[C@H](c3ccccc3)N2[C@H](c2ccccc2OCCO)[C@@]12C(=O)Nc1ccc(C#CCC(C(=O)OC)C(=O)OC)cc12`, the composite z-score in assay [1] was 1.56 (inactive); in assay [2], 0.343. Besides, the z-score in assay [3] was -2.1; in assay [4], -3.02 (inactive); in assay [5], 0.0648 (inactive); in assay [6], -0.246 (inactive).
